Reference: PubChem BioAssay (Tox21)
Results filed as inconclusive are left out. The source made the active and inactive calls. Unless noted, calls follow the shape of the dose curve; as a rule, active = well fitted curve in the direction sought with a large enough effect in the repeat runs; inconclusive = weak or mixed curves; inactive = no such curve, though single readings can be large; an effect the other way counts as inactive or inconclusive.

Assays:
[1] = A CellTox Green Cytotoxicity Assay to monitor cytotoxicity in HepG2 cells - 0 hour (AID 1224882); details: CellTox Green fluorescence; series mostly up to 76.8 µM; also: nearly all actives have a fitted effect of over 35% in size
How it was run: (§1)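 First, HepG2 cells (600/well) mixed with reagent were plated; second, after 5 h at 37 C they received compounds via pintool; third, fluorescence was measured at 0 h through 40 h at 8 h intervals.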

[2] = A CellTox Green Cytotoxicity Assay to monitor cytotoxicity in HepG2 cells - 32 hour (AID 1224883); details: CellTox Green fluorescence; series mostly up to 76.8 µM; also: nearly all actives have a fitted effect of over 50% in size
How it was run: as §1

[3] = A CellTox Green Cytotoxicity Assay to monitor cytotoxicity in HEK293 cells - 8 hour (AID 1224884); details: CellTox Green fluorescence; series mostly up to 76.8 µM; also: nearly all actives have a fitted effect of over 35% in size
How it was run: (§2)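 Dead-cell fluorescence measured kinetically: asymmetric cyanine dye, HEK293, 600 cells/well, 5 h settle, 23 nL cpd/DMSO, 37 C, reads 0–40 h every 8 h.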

[4] = qHTS RealTime-Glo MT Cell Viability Assay in HepG2 cells - 16 hour (AID 1224885); details: RealTime-Glo luminescence; series mostly up to 76.8 µM; also: nearly all actives have a fitted effect of over 50% in size
How it was run: (§3)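 Luminescence read-out: viable HepG2 cells reduce a prosubstrate to a NanoLuc substrate, giving a signal proportional to live cell number. Reads taken at 0, 8, 16, 24, 32 and 40 h of compound exposure at 37 C.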

[5] = qHTS RealTime-Glo MT Cell Viability Assay in HEK293 cells - 24 hour (AID 1224886); details: RealTime-Glo luminescence; series mostly up to 76.8 µM; also: top concentration of the series differs between compounds; nearly all actives have a fitted effect of over 50% in size
How it was run: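 Nonlytic real-time viability readout: viable cells convert prosubstrate to NanoLuc substrate, giving luminescence proportional to live cell number. HEK293, 600 cells/well, compound added after 5 h, continuous culture at 37 C.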

[6] = qHTS RealTime-Glo MT Cell Viability Assay in HEK293 cells - 8 hour (AID 1224887); details: RealTime-Glo luminescence; series mostly up to 76.8 µM; also: top concentration of the series differs between compounds; nearly all actives have a fitted effect of over 50% in size
How it was run: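 600 HEK293 cells per well, dispensed already mixed with RealTime-Glo MT reagents. Compound dosing came 5 h later. The same wells were read for luminescence at 0, 8, 16, 24, 32 and 40 h of exposure at 37 C.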

[7] = A CellTox Green Cytotoxicity Assay to monitor cytotoxicity in HEK293 cells - 16 hour (AID 1224888); details: CellTox Green fluorescence, hits give high values; series mostly up to 76.8 µM; also: nearly all actives have a fitted effect of over 35% in size
How it was run: as §2

[8] = qHTS RealTime-Glo MT Cell Viability Assay in HepG2 cells - 0 hour (AID 1224889); details: RealTime-Glo luminescence; series mostly up to 76.8 µM; also: nearly all actives have a fitted effect of over 50% in size
How it was run: as §3

[9] = A CellTox Green Cytotoxicity Assay to monitor cytotoxicity in HepG2 cells - 8 hour (AID 1224890); details: CellTox Green fluorescence; series mostly up to 76.8 µM; also: nearly all actives have a fitted effect of over 45% in size
How it was run: as §1

[10] = qHTS assay to identify small molecule antagonists of the estrogen receptor alpha (ER-alpha) signaling pathway using the BG1 cell line in the presence of 0.1 nM 17-beta-estradiol - cell viability counter screen (AID 1259241); details: VM7Luc4E2 (BG1) viability, CellTiter-Fluor protease, 22 h, 0.1 nM estradiol agonist added; series mostly up to 92.4 µM; also: nearly all actives have a fitted effect of over 40% in size
How it was run: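 VM7Luc4E2 cells (endogenous ER-alpha, 4×ERE-luciferase), hormone-starved 5 days in charcoal-stripped FBS, were treated with compounds plus 0.1 nM 17beta-estradiol for 22 hr at 37C; viability read in same wells as CellTiter-Fluor live-cell protease fluorescence.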

[11] = qHTS assay to identify small molecule antagonists of the androgen receptor (AR) signaling pathway using the MDA cell line in the presence of 0.5 nM R1881 - cell viability counter screen (AID 1259242); details: MDA-kb2 viability, CellTiter-Fluor protease fluorescence, 16 h; series mostly up to 92.4 µM; also: nearly all actives have a fitted effect of over 45% in size
How it was run: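 qHTS format. MDA-kb2 (MMTV-luc, AR/GR responsive) + cpd + 0.5 nM R1881 final, 16 hr 37C/0% CO2 → CellTiter-Fluor 30 min → fluorescence intensity.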

[12] = qHTS assay to identify small molecule HDAC inhibitors - cell viability counter screen (AID 1259365); details: HCT-116 viability, CellTiter-Glo ATP luminescence, 2 h; series mostly up to 92.4 µM; also: nearly all actives have a fitted effect of over 50% in size
How it was run: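 Wild-type HCT-116 cells were seeded at 1,500 per well, incubated overnight at 37 C, then exposed to compounds in DMSO for 2hr. Viability was read by CellTiter-Glo luminescence after 30min at room temperature.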

[13] = qHTS assay to identify small molecule agonists of the sonic hedgehog signaling (Shh) pathway - cell viability counter screen (AID 1259366); details: NIH/3T3 Gli1-Luc viability, CellTiter-Fluor, 24 h; series mostly up to 92.4 µM; also: nearly all actives have a fitted effect of over 50% in size; also: potency is read from the fitted curve at half-maximal effect
How it was run: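 NIH/3T3-derived 3T3 Gli1-Luc cells (stable Gli1-responsive firefly luciferase reporter) were seeded, rested 4 hr at 37 C/5% CO2, then exposed to compounds in DMSO for 24 hr; viability was read by CellTiter-Fluor fluorescence in the same wells.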

[14] = qHTS assay to identify small molecule antagonists of the sonic hedgehog signaling (Shh) pathway - cell viability counter screen (AID 1259367); details: NIH/3T3 Gli1-Luc viability, CellTiter-Fluor, 24 h; series mostly up to 92.4 µM; also: nearly all actives have a fitted effect of over 55% in size
How it was run: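 Tox21 library chemicals were tested on a Gli1-Luc NIH/3T3 clone (2,000 cells/well) stimulated by conditioned medium; viability was quantified as fluorescence from CellTiter-Fluor reagent added at 23 hr.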

[15] = qHTS assay to identify small molecule agonists of the sonic hedgehog signaling (Shh) pathway (AID 1259368; calls by dose curve; also: nearly all actives have a fitted effect of over 15% in size); details: NIH/3T3 Gli1-Luc reporter, luciferase, 24 h, hits give high values; series mostly up to 92.4 µM
How it was run: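 Quantitative high-throughput format using a Gli1-driven firefly luciferase reporter line derived from NIH/3T3 cells. After a 24 hr compound treatment at 37 C and 5% CO2, luminescence reported Gli1 response element activity.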

[16] = target: Estrogen receptor (Homo sapiens) (UniProt P03372); test: qHTS assay to identify small molecule antagonists of the estrogen receptor alpha (ER-alpha) signaling pathway using the BG1 cell line in the presence of 0.1 nM 17-beta-estradiol (AID 1259244); details: VM7Luc4E2 (BG1) ERE-luciferase, antagonist mode, 0.1 nM E2, 22 h; series mostly up to 92.4 µM; also: nearly all actives have a fitted effect of over 50% in size
How it was run: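 Reporter is a stably transfected luciferase under four estrogen responsive elements in VM7Luc4E2 cells expressing native full-length ER-alpha; inhibition of 0.1 nM (final) 17beta-estradiol-driven signal over 22 h is read by luminescence.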

[17] = qHTS assay to identify small molecule HDAC inhibitors (AID 1259364); details: HCT-116 HDAC-Glo I/II luminescence, 2 h; series mostly up to 92.4 µM;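 also: wild-type HCT-116 cells with endogenous class I/II HDAC activity; top concentration of the series differs between compounds; nearly all actives have a fitted effect of over 45% in size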
How it was run: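 Quantitative high-throughput format: overnight-seeded HCT-116 cells got compounds for 2 hr at 37C; HDAC-Glo I/II reagent added, 30 min RT, luminescence measured.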

[18] = qHTS assay to identify small molecule phospholipidosis (PLD) inducers (AID 1259344; active = well fitted curve in the direction sought with a large enough effect; an effect the other way counts as inactive or inconclusive); details: HepG2 phospholipidosis, LipidTOX Red imaging, 24 h; series mostly up to 38.3 µM
How it was run: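 Image-based: LipidTOX Red pit count/intensity per well and per cell; HepG2, 24 h compound at 37 C, PFA fixation, Hoechst counterstain.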

[19] = target: Androgen receptor (Homo sapiens) (UniProt P10275); test: qHTS assay to identify small molecule antagonists of the androgen receptor (AR) signaling pathway using the MDA cell line in the presence of 0.5 nM R1881 (AID 1259243); details: MDA-kb2 MMTV-luciferase, R1881 0.5 nM, 16 h; series mostly up to 42.5 µM; also: nearly all actives have a fitted effect of over 50% in size; also: potency is read from the fitted curve at half-maximal effect
How it was run: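 Antagonist mode quantitative HTS in MDA-kb2 MMTV-luciferase cells, agonist R1881 at 0.5 nM final, 16 hr exposure at 37C and 0% CO2, luminescent detection.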

Measured: Potency

Androgen receptor (Homo sapiens), sequence (P10275 whole entry, looked up): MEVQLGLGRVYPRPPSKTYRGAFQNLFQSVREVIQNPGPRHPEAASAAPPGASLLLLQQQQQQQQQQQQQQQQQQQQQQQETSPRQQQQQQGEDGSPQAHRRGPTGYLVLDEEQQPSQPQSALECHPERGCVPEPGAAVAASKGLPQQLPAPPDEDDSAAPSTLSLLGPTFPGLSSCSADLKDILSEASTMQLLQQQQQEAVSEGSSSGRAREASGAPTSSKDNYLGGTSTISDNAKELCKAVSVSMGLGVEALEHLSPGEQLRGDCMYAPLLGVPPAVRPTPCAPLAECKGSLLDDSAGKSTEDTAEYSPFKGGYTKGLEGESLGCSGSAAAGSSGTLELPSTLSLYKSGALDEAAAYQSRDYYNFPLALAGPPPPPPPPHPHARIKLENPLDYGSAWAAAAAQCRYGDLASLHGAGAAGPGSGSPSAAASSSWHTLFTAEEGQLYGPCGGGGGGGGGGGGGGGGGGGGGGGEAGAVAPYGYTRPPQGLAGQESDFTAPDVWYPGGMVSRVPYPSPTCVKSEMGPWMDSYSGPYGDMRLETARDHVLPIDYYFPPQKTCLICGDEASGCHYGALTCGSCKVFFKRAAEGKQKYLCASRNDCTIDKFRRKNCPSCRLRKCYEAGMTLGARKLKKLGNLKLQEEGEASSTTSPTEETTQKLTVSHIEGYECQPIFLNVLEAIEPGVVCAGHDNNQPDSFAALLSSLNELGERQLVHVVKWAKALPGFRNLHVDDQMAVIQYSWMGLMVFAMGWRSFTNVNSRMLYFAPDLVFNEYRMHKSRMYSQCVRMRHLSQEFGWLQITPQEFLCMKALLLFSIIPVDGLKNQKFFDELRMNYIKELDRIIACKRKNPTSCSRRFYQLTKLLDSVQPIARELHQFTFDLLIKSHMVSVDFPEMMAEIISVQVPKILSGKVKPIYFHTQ
Estrogen receptor (Homo sapiens), sequence (P03372 whole entry, looked up): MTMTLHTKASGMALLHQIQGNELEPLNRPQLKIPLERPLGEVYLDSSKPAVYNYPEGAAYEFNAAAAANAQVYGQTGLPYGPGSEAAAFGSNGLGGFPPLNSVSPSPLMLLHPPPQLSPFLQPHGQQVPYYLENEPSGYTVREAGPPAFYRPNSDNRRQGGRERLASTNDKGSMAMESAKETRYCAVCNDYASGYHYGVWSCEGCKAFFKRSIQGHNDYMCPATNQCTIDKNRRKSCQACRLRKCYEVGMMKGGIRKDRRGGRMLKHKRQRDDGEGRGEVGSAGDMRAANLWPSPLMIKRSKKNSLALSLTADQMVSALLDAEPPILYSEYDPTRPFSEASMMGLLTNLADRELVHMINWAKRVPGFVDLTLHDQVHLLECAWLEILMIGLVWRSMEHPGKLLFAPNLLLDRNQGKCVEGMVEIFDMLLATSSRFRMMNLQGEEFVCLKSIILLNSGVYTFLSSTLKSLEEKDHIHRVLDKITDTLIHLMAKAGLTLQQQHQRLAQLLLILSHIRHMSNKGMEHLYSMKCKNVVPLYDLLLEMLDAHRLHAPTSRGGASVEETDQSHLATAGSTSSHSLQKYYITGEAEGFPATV

c1coc(CNc2ncnc3nc[nH]c23)c1
not listed: [16] | [17] | [18] | [19]
inactive: all other assays above

CC(CO)(CO)[N+](=O)[O-]
not listed: [14] | [18] | [19]
inactive: all other assays above

CCNS(=O)(=O)c1ccc(C)cc1
not listed: [18] | [19]
inactive: all other assays above

N[C@@H](CCC(=O)O)C(=O)O
not listed: [7] | [14] | [15] | [19]
inactive: all other assays above

CCCCOCCOC(=O)CCCCCCCCC(=O)OCCOCCCC
not listed: [5] | [13] | [14] | [15] | [16] | [18] | [19]
inactive: all other assays above

NCCCC[C@H](N[C@@H](CCc1ccccc1)C(=O)O)C(=O)N1CCC[C@H]1C(=O)O
not listed: [2] | [14] | [16] | [18] | [19]
inactive: all other assays above

CCCCCCCC1CCCC1=O (configuration not stated)
not listed: [5] | [15] | [18]
inactive: all other assays above

c1ccc(CCc2ccccc2)cc1
not listed: [2] | [9] | [16] | [18] | [19]
inactive: all other assays above

O=C(c1ccccc1O)c1ccccc1O
active: [19] 24.1 µM
not listed: [5] | [7] | [8] | [14] | [15] | [18]
inactive: all other assays above

c1ccc(Cc2ccccc2)cc1
not listed: [18] | [19]
inactive: all other assays above

C=C(C)C(=O)OCC1CCCO1 (configuration not stated)
not listed: [7] | [16] | [18] | [19]
inactive: all other assays above

C[C@@H]1CCC[C@H](C)N1
not listed: [16] | [18] | [19]
inactive: all other assays above

CN1C(C)(C)CC(O)CC1(C)C
not listed: [18] | [19]
inactive: all other assays above

O=CN(CCO)CCO
not listed: [13] | [14] | [16] | [18] | [19]
inactive: all other assays above

CN(C)CCCCCCN(C)C
not listed: [10] | [11] | [16] | [18] | [19]
inactive: all other assays above

C=CCOCC(O)CO (configuration not stated)
not listed: [1] | [2] | [7] | [9] | [18] | [19]
inactive: all other assays above

O=C(CO)[C@@H](O)[C@H](O)[C@@H](O)CO
not listed: [1] | [2] | [9] | [13] | [18] | [19]
inactive: all other assays above

CC(=O)O[C@@]12CO[C@@H]1C[C@H](O)[C@@]1(C)C(=O)[C@H](O)C3=C(C)[C@@H](OC(=O)[C@H](O)[C@@H](NC(=O)OC(C)(C)C)c4ccccc4)C[C@@](O)([C@@H](OC(=O)c4ccccc4)[C@H]21)C3(C)C
active: [13] 6.68 µM
not listed: [2] | [5] | [7] | [14] | [15]
inactive: all other assays above

O=C1NC(=O)C2CC=CCC12 (configuration not stated)
not listed: [7] | [16] | [18] | [19]
inactive: all other assays above

CO[C@@]1(NC(=O)CSC[C@@H](N)C(=O)O)C(=O)N2C(C(=O)O)=C(CSc3nnnn3C)CS[C@@H]21
not listed: [2] | [18]
inactive: all other assays above

Nc1ccncc1N
not listed: [2] | [16] | [19]
inactive: all other assays above

CC1=C(C/C=C(\C)CCC[C@H](C)CCC[C@H](C)CCCC(C)C)C(=O)c2ccccc2C1=O
not listed: [2] | [5] | [7] | [16] | [19]
inactive: all other assays above

O=S(=O)(O)c1cccc(S(=O)(=O)O)c1
not listed: [5] | [7] | [14] | [18]
inactive: all other assays above

CC[N+](CC)(CC(=O)Nc1c(C)cccc1C)Cc1ccccc1 (tested in a mixture with another compound)
not listed: [2] | [16] | [18] | [19]
inactive: all other assays above
